# Data from the supplement of paper PMC8728848.
# The sample as a whole holds a higher share of the strongest signals than the screen did.
# B1: RfpC (Mycobacterium tuberculosum), O07747 (protein)
# chain: MHHHHHHSSGRENLYFQGHMASKSAMAAGLVTASMSLSTAVAHAGPSPNWDAVAQCESGGNWAANTGNGKYGGLQFKPATWAAFGGVGNPAAASREQQIAVANRVLAEQGLDAWPTCGAASGLPIALWSKPAQGIKGS
# What was measured:
# Assay in all cases: glycan array binding signal (z-score within array); higher = stronger binding
# Details in all cases: glycan notation: IUPAC condensed, linker removed
# [1] = molecular target: Fuc(a1-2)Gal(b1-3)GlcNAc(b1-3)Gal(b1-4)Glc
# How it was run: (§1)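 The binding signal is a Z-score computed within each array. Data were drawn from 3228 arrays in the Consortium for Functional Glycomics database, restricted to those with a known protein sequence. Scores were averaged over arrays of the same protein sequence at different concentrations or buffers, and over linkers, and negative values can be taken as non-binding.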
# [2] = molecular target: Fuc(a1-4)GlcNAc
# How it was run: as §1
# [3] = molecular target: Gal(b1-4)GalNAc(b1-3)[Fuc(a1-2)]Gal(b1-4)GlcNAc
# How it was run: as §1
# [4] = molecular target: Gal(b1-4)Glc
# How it was run: as §1
# [5] = molecular target: Gal(b1-4)Glc6S
# How it was run: as §1
# [6] = molecular target: Gal(b1-4)GlcNAc(b1-3)Gal(b1-4)[Fuc(a1-3)]GlcNAc(b1-3)Gal(b1-4)[Fuc(a1-3)]GlcNAc
# How it was run: as §1
# [7] = molecular target: Gal(b1-4)GlcNAc(b1-6)GalNAc
# How it was run: as §1
# [8] = molecular target: Gal4S(b1-4)GlcNAc
# How it was run: as §1
# [9] = molecular target: GalNAc(b1-3)Gal(a1-4)Gal(b1-4)GlcNAc
# How it was run: as §1
# [10] = molecular target: GlcNAc(b1-3)Gal
# How it was run: as §1
# [11] = molecular target: Kdn(a2-3)Gal(b1-4)GlcNAc
# How it was run: as §1
# [12] = molecular target: Man(a1-2)Man(a1-2)Man(a1-3)Man
# How it was run: as §1
# [13] = molecular target: Man(a1-2)Man(a1-3)[Man(a1-2)Man(a1-6)]Man(a1-6)[Man(a1-2)Man(a1-2)Man(a1-3)]Man(b1-4)GlcNAc(b1-4)GlcNAc
# How it was run: as §1
# [14] = molecular target: Man(a1-6)Man
# How it was run: as §1
# [15] = molecular target: Neu5Ac(a2-3)Gal
# How it was run: as §1
# [16] = molecular target: Neu5Ac(a2-3)Gal(b1-3)GalNAc(b1-4)[Neu5Ac(a2-3)]Gal(b1-4)Glc
# How it was run: as §1
# [17] = molecular target: Neu5Ac(a2-3)Gal(b1-4)[Fuc(a1-3)]GlcNAc(b1-3)Gal(b1-4)[Fuc(a1-3)]GlcNAc(b1-3)Gal(b1-4)[Fuc(a1-3)]GlcNAc
# How it was run: as §1
# [18] = molecular target: Neu5Ac(a2-3)[Neu5Ac(a2-6)]GalNAc
# How it was run: as §1
# [19] = molecular target: Neu5Ac(a2-6)Gal(b1-4)Glc
# How it was run: as §1
# [20] = molecular target: Neu5Ac(a2-6)Gal(b1-4)GlcNAc(b1-2)Man(a1-3)[Gal(b1-4)GlcNAc(b1-2)Man(a1-6)]Man(b1-4)GlcNAc(b1-4)GlcNAc
# How it was run: as §1
# [21] = molecular target: Neu5Gc(a2-6)GalNAc
# How it was run: as §1
# [22] = molecular target: Neu5Gc(b2-6)Gal(b1-4)GlcNAc
# How it was run: as §1
binder,measurement,setting,value
B1,glycan array binding signal (z-score),[1],0.546
same,glycan array binding signal (z-score),[2],-1.09
same,glycan array binding signal (z-score),[3],3.48
same,glycan array binding signal (z-score),[4],-0.11
same,glycan array binding signal (z-score),[5],4.01
same,glycan array binding signal (z-score),[6],-0.25
same,glycan array binding signal (z-score),[7],-0.822
same,glycan array binding signal (z-score),[8],0.815
same,glycan array binding signal (z-score),[9],3.74
same,glycan array binding signal (z-score),[10],-0.187
same,glycan array binding signal (z-score),[11],-0.421
same,glycan array binding signal (z-score),[12],2.92
same,glycan array binding signal (z-score),[13],-0.745
same,glycan array binding signal (z-score),[14],-0.622
same,glycan array binding signal (z-score),[15],0.641
same,glycan array binding signal (z-score),[16],-0.923
same,glycan array binding signal (z-score),[17],-0.798
same,glycan array binding signal (z-score),[18],0.475
same,glycan array binding signal (z-score),[19],0.057
same,glycan array binding signal (z-score),[20],-0.731
same,glycan array binding signal (z-score),[21],1.8
same,glycan array binding signal (z-score),[22],3.14
